Data reported in PubChem BioAssay AID1347426 (Functional Genomics Laboratory (NCATS/FGL), 2020).
Out of some 31,000 sequences screened, about 1,400 (4.5%) were called active. Many of the other results were omitted from the sample, so actives are more common in it than they were. Values without a mark were called inactive.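 How the source made its calls: active means median seed-adjusted z-score above 1 or below -1; inactive means the rest.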

Experiment: Novel Modifiers of Survival Motor Neuron (SMN) Protein: Gene Identification via Genome-wide siRNA Screen;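 further: luminescence tracks full-length SMN protein made from the SMN2 reporter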
Settings: HEK293T SMN2-luciferase reporter, siRNA knockdown, 72 h; actives lie on both sides
Procedure, shortened: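 siRNA screen, 10418 genes ×3 siRNAs; 1 pmol/well, lipid reverse transfection into HEK293T SMN2-luc reporter line. 72 h, 37 °C, 5% CO2; ONE-Glo readout. Data: neg-ctrl normalized, log10, MAD; hit = MAD >1.0 or < -1.0.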

Q: With CGGGUAUGUUGAUAGCAUATT against FAM12B as the sequence, how does the median seed-adjusted z-score read?
A: 0.312

Q: With UCUUCGAGCAAGAAACUAATT against CD9 as the sequence, how does the median seed-adjusted z-score read?
A: -1.02 (active)

Q: Which median seed-adjusted z-score does the source give for GCUAUAAGGUGGAACGGCATT against POLR2A here?
A: -3.81 (active)

Q: Which median seed-adjusted z-score does the source give for GCAACAUCCUGGUUUUCGATT against LRP2 here?
A: -0.512

Q: For GGAUCAAUGAGUUCUCCAUTT against FMOD, which median seed-adjusted z-score is on record?
A: -1.32 (active)

Q: For GGAUUUUACAGGAUAUCUUTT against SPPL2A, which median seed-adjusted z-score is on record?
A: -0.358

Q: Which median seed-adjusted z-score does the source give for CCCUAAAUGUAUCUCGGAATT against GRIN3A here?
A: 0.241

Q: With GGAUGAUAAUGCUAAUCCATT against PPP1R3A as the sequence, how does the median seed-adjusted z-score read?
A: -0.241

Q: Which median seed-adjusted z-score does the source give for GGUUAUACUCGGGCAGAGATT against NDUFS5 here?
A: -1.35 (active)

Q: Which median seed-adjusted z-score does the source give for GGAAUGCUCCAAAAUGGGATT against FKBP1B here?
A: -0.561

Q: With AGUUUAAUCGGAAAGCCUUTT against NANS as the sequence, how does the median seed-adjusted z-score read?
A: -1.54 (active)

Q: For GGAGCAGUAUUGACAACAATT against NUFIP1, which median seed-adjusted z-score is on record?
A: -0.673

Q: With CAACAGCACCAGUUUGACATT against NAGLU as the sequence, how does the median seed-adjusted z-score read?
A: -0.526

Q: For ACAACUUCCUGGUCGCUGATT against GPR62, which median seed-adjusted z-score is on record?
A: 0.0306

Q: With GCAGCGACCUUUCAGAACATT against SALL1 as the sequence, how does the median seed-adjusted z-score read?
A: -0.526

Q: Which median seed-adjusted z-score does the source give for GGACUAAGUGAAGAGCUUATT against NFYB here?
A: -0.29

Q: For GCUCAUUGGUACAAUGUCATT against POLE, which median seed-adjusted z-score is on record?
A: -1.55 (active)

Q: For GAGUGGGCGUGGAUAGAAATT against PSMC2, which median seed-adjusted z-score is on record?
A: -1.96 (active)

Q: Which median seed-adjusted z-score does the source give for GCAGCAUUAUAGUCGUAUUTT against PRSS7 here?
A: 0.0614

Q: For GCAAUAAGAGAGAUCAGUATT against PDSS1, which median seed-adjusted z-score is on record?
A: -0.287

Q: With GAGAAAAUCUAUAUCCGGATT against NR2C2 as the sequence, how does the median seed-adjusted z-score read?
A: -0.498

Q: With GAUCUAUUCUUAAUGCCGATT against TFB1M as the sequence, how does the median seed-adjusted z-score read?
A: 0.172

Q: For GAGCAGUACAGAACAGGAATT against HAAO, which median seed-adjusted z-score is on record?
A: 0.214

Q: With GCAUCAGCUUCGAUGAGUATT against S100A16 as the sequence, how does the median seed-adjusted z-score read?
A: 0.24

Q: With GAUUUUCACUUGCAACUCATT against PDP2 as the sequence, how does the median seed-adjusted z-score read?
A: -0.0726

Q: With GAAUCAACUUUGCCGUGUUTT against SHMT2 as the sequence, how does the median seed-adjusted z-score read?
A: -0.0453

Q: Which median seed-adjusted z-score does the source give for CAUCUGAAGUGGUUAAGCATT against SLC25A26 here?
A: 0.0213

Q: With CAAGCAUGGUCUUUCUACUTT against TUBB2A as the sequence, how does the median seed-adjusted z-score read?
A: 1.03 (active)

Q: For UCAUAUAGGCAAAAUUUAATT against POU3F2, which median seed-adjusted z-score is on record?
A: -0.179

Q: For GGAAAUUCAGGUACGGAUATT against ADAMTS4, which median seed-adjusted z-score is on record?
A: -0.0153

Q: Which median seed-adjusted z-score does the source give for UGCUCUACUUCUUAAGUGATT against STARD8 here?
A: -0.135

Q: With CAAGUACCCUGAUAGAGUUTT against ABHD4 as the sequence, how does the median seed-adjusted z-score read?
A: -0.054

Q: Which median seed-adjusted z-score does the source give for GGAACAGCUUAAGAUUGAATT against GNG3 here?
A: -0.186

Q: Which median seed-adjusted z-score does the source give for GGUUGUAACUGCAAGAUCATT against TIMP3 here?
A: -1.05 (active)

Q: With GCCUGUCCCAGACCAUUGATT against KLC4 as the sequence, how does the median seed-adjusted z-score read?
A: 0

Q: Which median seed-adjusted z-score does the source give for GAGUAAGUGAAAUAGAACATT against ZBTB26 here?
A: 0

Q: For GCAGAGAACUGGUUCCGAATT against ZNF512B, which median seed-adjusted z-score is on record?
A: 0.212

Q: With GGCUCUUAAUAUUCGAAUATT against GPR22 as the sequence, how does the median seed-adjusted z-score read?
A: 0.705

Q: With CGUAUAUAGAGUUCUCAGATT against PABPN1 as the sequence, how does the median seed-adjusted z-score read?
A: -0.757

Q: Which median seed-adjusted z-score does the source give for CCUAUUCACUUUACACUGUTT against AKR7A2 here?
A: 0.192

Q: Which median seed-adjusted z-score does the source give for GACUGACAUUGAGAUUACATT against CCT3 here?
A: -0.416

Q: Which median seed-adjusted z-score does the source give for GCAGAUUUUGAGCAACUGATT against TRIM5 here?
A: 0.0758

Q: For GAACUAGGAUUUCAUAGCATT against LGR5, which median seed-adjusted z-score is on record?
A: 0

Q: With GAGGCUUCAUUUUAGAAGATT against XPA as the sequence, how does the median seed-adjusted z-score read?
A: 2.03 (active)

Q: Which median seed-adjusted z-score does the source give for GGUAUACAAGGAAAGGUUATT against EIF4E here?
A: -0.404

Q: With GAAGGUGUUUCAUACGAAUTT against SIPA1L1 as the sequence, how does the median seed-adjusted z-score read?
A: 0.0925

Q: For CGAAGGAAAUGUACAGCAATT against SLC25A42, which median seed-adjusted z-score is on record?
A: -1.02 (active)

Q: Which median seed-adjusted z-score does the source give for CGCUGAAACACGUCCAUUUTT against CHAD here?
A: 0

Q: With CGUCAUCCCUCAACAAGAATT against ATP2B2 as the sequence, how does the median seed-adjusted z-score read?
A: 1.37 (active)

Q: Which median seed-adjusted z-score does the source give for GAUCCGUUCUGAUUAGUGATT against EZH1 here?
A: 0.268

Q: With GGAUCGGGUUUACUCAGAATT against ACTR6 as the sequence, how does the median seed-adjusted z-score read?
A: 0.189

Q: With AGGAGACUCUUUGCUACAATT against MRGPRX1 as the sequence, how does the median seed-adjusted z-score read?
A: -0.188

Q: With AGACGGUGACUUACAAAAATT against ARF6 as the sequence, how does the median seed-adjusted z-score read?
A: -0.805

Q: With CACUUAUUCUGGUCCUUCATT against ELOVL3 as the sequence, how does the median seed-adjusted z-score read?
A: 0

Q: Which median seed-adjusted z-score does the source give for CGUGGAUUCUUACGGAAGATT against CIT here?
A: -0.0585

Q: Which median seed-adjusted z-score does the source give for GAGCUUCACUCAAAAAUCATT against ZNF160 here?
A: -0.454

Q: With GGGAAGCACUGGUCGAAGATT against DTD1 as the sequence, how does the median seed-adjusted z-score read?
A: -1.58 (active)

Q: For GCAUGAGUGUUGAUAGGUATT against AGTR2, which median seed-adjusted z-score is on record?
A: 0.204

Q: With GGAAGAUCGAAAGUGCGAATT against GZMB as the sequence, how does the median seed-adjusted z-score read?
A: -0.0378

Q: For CUAUCAGGGAAAUUACGUATT against ZNF713, which median seed-adjusted z-score is on record?
A: -0.0652

Q: Which median seed-adjusted z-score does the source give for GGAACUGUUUAUAAGGGUATT against RAF1 here?
A: 0

Q: Which median seed-adjusted z-score does the source give for CUGGCUACGUGAAUGUGCATT against ZDHHC12 here?
A: -0.0312

Q: For GAAUCUGGUGGGCCCUUUATT against POFUT2, which median seed-adjusted z-score is on record?
A: -0.86

Q: With GUACAAGAGAUAAUGCAAATT against TFPI as the sequence, how does the median seed-adjusted z-score read?
A: -0.0076

Q: Which median seed-adjusted z-score does the source give for CCAGUACCAAAGUUGAUAATT against RB1 here?
A: 0.49

Q: Which median seed-adjusted z-score does the source give for CUAUUUUACCUUUACAAGATT against ALDH1A2 here?
A: 0.564

Q: For CCAACAUGCUAAUCACCUATT against MAP3K12, which median seed-adjusted z-score is on record?
A: -0.6

Q: Which median seed-adjusted z-score does the source give for GGAGGAAGGUCUCAACGUATT against TCFL5 here?
A: 1.52 (active)

Q: Which median seed-adjusted z-score does the source give for GGAUCAGUAUGGGCAAAGATT against CALB1 here?
A: 0.191
